# Reference: the supplement of paper PMC8728848
# The full list was thinned out, with the strongest signals kept by preference.
# B1: Als3-2 (Candida albicans) (protein)
# chain: KTITGVFNSFNSLTWSNAATYNYKGPGTPTWNAVLGWSLDGTSASPGDTFTLNMPCVFKFTTSQTSVDLTAHGVKYATCQFQAGEEFMTFSTLTCTVSNTLTPSIKALGTVTLPLAFNVGGTGSSVDLEDSKCFTAGTNTVTFNDGGKKISINVDFERSNVDPKGYLTD
# Tests used:
# Assay in all cases: glycan array binding signal (z-score within array); higher = stronger binding
# Settings in all cases: glycan notation: IUPAC condensed, linker removed
# [1] = target: Fuc(a1-2)Gal(b1-3)GlcNAc(b1-2)Man(a1-3)[Fuc(a1-2)Gal(b1-3)GlcNAc(b1-2)Man(a1-6)]Man(b1-4)GlcNAc(b1-4)GlcNAc
# Outline: (§1)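 Negative Z-scores can be read as non-binding. The Z-score is calculated within each array and then averaged across arrays of one protein sequence at different concentrations or buffers and across linkers. Arrays, 3228 in all, were curated from the Consortium for Functional Glycomics database and kept only where the protein sequence was available.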
# [2] = target: Fuc(a1-2)Gal(b1-4)GlcNAc(b1-3)GalNAc
# Outline: as §1
# [3] = target: Fuc(a1-2)[Gal(a1-3)]Gal(b1-4)Glc
# Outline: as §1
# [4] = target: Fuc(a1-2)[GalNAc(a1-4)]Gal(b1-4)GlcNAc
# Outline: as §1
# [5] = target: Fuc(a1-3)[Gal(b1-4)]GlcNAc(b1-3)Gal(b1-3)[Fuc(a1-4)]GlcNAc
# Outline: as §1
# [6] = target: Fuc(a1-3)[Gal3S(b1-4)]Glc
# Outline: as §1
# [7] = target: Fuc(a1-3)[GalNAc(b1-4)]GlcNAc6S
# Outline: as §1
# [8] = target: Gal(a1-3)GalNAc
# Outline: as §1
# [9] = target: Gal(a1-6)Glc
# Outline: as §1
# [10] = target: Gal(b1-3)GalNAc
# Outline: as §1
# [11] = target: Gal(b1-3)GlcNAc(a1-3)Gal(b1-4)GlcNAc
# Outline: as §1
# [12] = target: Gal(b1-3)GlcNAc(b1-3)Gal(b1-4)GlcNAc(b1-2)Man(a1-3)[Gal(b1-3)GlcNAc(b1-3)Gal(b1-4)GlcNAc(b1-2)Man(a1-6)]Man(b1-4)GlcNAc(b1-4)GlcNAc
# Outline: as §1
# [13] = target: Gal(b1-3)GlcNAc(b1-3)Gal(b1-4)GlcNAc(b1-6)[Gal(b1-3)GlcNAc(b1-3)]Gal(b1-4)Glc
# Outline: as §1
# [14] = target: Gal(b1-3)[Fuc(a1-4)]GlcNAc(b1-3)Gal(b1-4)[Fuc(a1-3)]GlcNAc
# Outline: as §1
# [15] = target: Gal(b1-4)Gal
# Outline: as §1
# [16] = target: Gal(b1-4)GlcNAc(b1-2)Man(a1-3)[Man(a1-6)]Man(b1-4)GlcNAc(b1-4)GlcNAc
# Outline: as §1
# [17] = target: Gal(b1-4)GlcNAc(b1-3)Gal(b1-4)GlcNAc(b1-3)Gal(b1-4)GlcNAc(b1-2)Man(a1-3)[Gal(b1-4)GlcNAc(b1-3)Gal(b1-4)GlcNAc(b1-3)Gal(b1-4)GlcNAc(b1-2)Man(a1-6)]Man(b1-4)GlcNAc(b1-4)GlcNAc
# Outline: as §1
# [18] = target: Gal(b1-4)GlcNAc(b1-3)Gal(b1-4)GlcNAc(b1-3)Gal(b1-4)GlcNAc(b1-3)Gal(b1-4)GlcNAc(b1-3)Gal(b1-4)GlcNAc(b1-2)Man(a1-3)[Gal(b1-4)GlcNAc(b1-3)Gal(b1-4)GlcNAc(b1-3)Gal(b1-4)GlcNAc(b1-3)Gal(b1-4)GlcNAc(b1-3)Gal(b1-4)GlcNAc(b1-2)Man(a1-6)]Man(b1-4)GlcNAc(b1-4)GlcNAc
# Outline: as §1
# [19] = target: Gal(b1-4)GlcNAc(b1-3)Gal(b1-4)GlcNAc(b1-3)Gal(b1-4)GlcNAc(b1-3)Gal(b1-4)GlcNAc(b1-3)Gal(b1-4)GlcNAc(b1-2)Man(a1-3)[Gal(b1-4)GlcNAc(b1-3)Gal(b1-4)GlcNAc(b1-3)Gal(b1-4)GlcNAc(b1-3)Gal(b1-4)GlcNAc(b1-3)Gal(b1-4)GlcNAc(b1-2)Man(a1-6)]Man(b1-4)GlcNAc(b1-4)[Fuc(a1-6)]GlcNAc
# Outline: as §1
# [20] = target: Gal(b1-4)GlcNAc(b1-3)Gal(b1-4)GlcNAc(b1-3)Gal(b1-4)GlcNAc(b1-3)Gal(b1-4)GlcNAc(b1-3)Gal(b1-4)GlcNAc(b1-2)[Gal(b1-4)GlcNAc(b1-3)Gal(b1-4)GlcNAc(b1-3)Gal(b1-4)GlcNAc(b1-3)Gal(b1-4)GlcNAc(b1-3)Gal(b1-4)GlcNAc(b1-6)]Man(a1-6)[Gal(b1-4)GlcNAc(b1-3)Gal(b1-4)GlcNAc(b1-3)Gal(b1-4)GlcNAc(b1-3)Gal(b1-4)GlcNAc(b1-3)Gal(b1-4)GlcNAc(b1-2)Man(a1-3)]Man(b1-4)GlcNAc(b1-4)[Fuc(a1-6)]GlcNAc
# Outline: as §1
# [21] = target: Gal(b1-4)GlcNAc(b1-6)Gal(b1-4)GlcNAc
# Outline: as §1
# [22] = target: Gal3S(b1-4)GlcNAc
# Outline: as §1
# [23] = target: Gal6S(b1-3)GlcNAc
# Outline: as §1
# [24] = target: GalNAc(b1-4)GlcNAc
# Outline: as §1
# [25] = target: GlcNAc(b1-2)[GlcNAc(b1-6)]Man(a1-6)[GlcNAc(b1-4)][GlcNAc(b1-2)Man(a1-3)]Man(b1-4)GlcNAc(b1-4)GlcNAc
# Outline: as §1
# [26] = target: GlcNAc(b1-3)Gal(b1-4)GlcNAc(b1-3)Gal(b1-4)GlcNAc(b1-3)Gal(b1-4)GlcNAc(b1-3)Gal(b1-4)GlcNAc(b1-2)Man(a1-3)[GlcNAc(b1-3)Gal(b1-4)GlcNAc(b1-3)Gal(b1-4)GlcNAc(b1-3)Gal(b1-4)GlcNAc(b1-3)Gal(b1-4)GlcNAc(b1-2)Man(a1-6)]Man(b1-4)GlcNAc(b1-4)[Fuc(a1-6)]GlcNAc
# Outline: as §1
# [27] = target: GlcNAc(b1-4)GlcNAc
# Outline: as §1
# [28] = target: Kdn(a2-3)Gal(b1-4)Glc
# Outline: as §1
# [29] = target: Kdn(a2-3)Gal(b1-4)GlcNAc
# Outline: as §1
# [30] = target: Man(a1-2)Man(a1-3)Man
# Outline: as §1
binder,measurement,setting,value
B1,glycan array binding signal (z-score),[1],7.12
same,glycan array binding signal (z-score),[2],9.17
same,glycan array binding signal (z-score),[3],-0.338
same,glycan array binding signal (z-score),[4],-0.444
same,glycan array binding signal (z-score),[5],3.23
same,glycan array binding signal (z-score),[6],-0.64
same,glycan array binding signal (z-score),[7],0.076
same,glycan array binding signal (z-score),[8],-0.308
same,glycan array binding signal (z-score),[9],-0.625
same,glycan array binding signal (z-score),[10],-0.398
same,glycan array binding signal (z-score),[11],-0.203
same,glycan array binding signal (z-score),[12],2.3
same,glycan array binding signal (z-score),[13],-0.603
same,glycan array binding signal (z-score),[14],-0.461
same,glycan array binding signal (z-score),[15],-0.552
same,glycan array binding signal (z-score),[16],0.449
same,glycan array binding signal (z-score),[17],3.26
same,glycan array binding signal (z-score),[18],5.24
same,glycan array binding signal (z-score),[19],3.26
same,glycan array binding signal (z-score),[20],3.16
same,glycan array binding signal (z-score),[21],1.11
same,glycan array binding signal (z-score),[22],0.36
same,glycan array binding signal (z-score),[23],3.68
same,glycan array binding signal (z-score),[24],0.934
same,glycan array binding signal (z-score),[25],-0.7
same,glycan array binding signal (z-score),[26],3.13
same,glycan array binding signal (z-score),[27],0.531
same,glycan array binding signal (z-score),[28],-0.075
same,glycan array binding signal (z-score),[29],-0.528
same,glycan array binding signal (z-score),[30],-0.511
